An excerpt weighted towards active compounds, which were near 1.6% of everything screened.
HTR5A inv ctr: HTR5A inverse agonism, opioid heterodimer counter-screen; HTR5A cell line, luminescence; inhibition, % at 9.3 µM; 0.083% of 340,000 active; in the data active = inhibition mostly above about 23%, no sharp cut-off; inactive = mostly below about 18%;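 note: 0% = cells with DMSO and 100% = no-cell wells with DMSO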
Target sequence (P47898 whole entry, looked up): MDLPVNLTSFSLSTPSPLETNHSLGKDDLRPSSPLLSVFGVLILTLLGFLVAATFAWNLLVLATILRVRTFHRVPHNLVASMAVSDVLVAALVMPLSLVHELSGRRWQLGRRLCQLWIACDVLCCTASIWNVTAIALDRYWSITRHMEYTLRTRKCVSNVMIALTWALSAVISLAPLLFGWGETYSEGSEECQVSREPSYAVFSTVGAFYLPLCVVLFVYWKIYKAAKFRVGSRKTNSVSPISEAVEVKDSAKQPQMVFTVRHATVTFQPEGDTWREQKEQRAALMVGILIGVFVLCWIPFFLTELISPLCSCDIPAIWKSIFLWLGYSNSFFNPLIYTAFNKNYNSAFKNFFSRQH
MOR-DOR inv ag: mu-delta opioid heterodimer inverse agonism | P35372+P41143 | cell-based MOR-DOR heterodimer luminescence | inhibition, % at 9.3 µM | 0.21% of 340,000 active; in the data active = inhibition above about 22%, passing the limit was not always enough;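 note: 0% = cells with DMSO and 100% = wells without cells with DMSO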
MOR-DOR ag-1: OPRM1-OPRD1 heterodimerization agonism; cells, luminescence; P35372+P41143; AID 504326; activation, % at 9.3 µM; 0.3% of 340,000 active;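 note: 0% = vehicle-treated cells and 100% = reference agonist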
HTR2A ag: mouse HTR2A agonism via beta-arrestin recruitment. CHO-K1 mHTR2A beta-arrestin complementation, luminescence; percent of 30 µM serotonin response. activation, % at 7.6 µM. 0.66% of 360,000 active. AID 624169;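 active = activation above a run cutoff, the mean activation of all tested compounds plus 3 SD, cut at about 14% in these data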;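 note: 0% = plate median of compound wells and 100% = 30 µM serotonin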
HTR5A ag ctr: counter-screen for OPRM1-OPRD1 agonists: human HTR5A agonism | P47898 | AID 504692 | HTR5A agonist assay, luminescence, cell-based | 0.61% of 340,000 active | activation, % at 9.3 µM; in the data active = activation mostly above about 9.5%, no sharp cut-off; inactive = mostly below about 7.6%;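 note: 0% = cells with vehicle only and 100% = reference agonist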
MOR-DOR ag-2: opioid heterodimer agonism, HTR5A counter-screen | activation, % at 9.3 µM | 13% of 800 active | shares compounds with HTR5A ag ctr | U2OS counter-screen cells, complementation luminescence, 3 h
HTR5A ag confirm: confirmation of human HTR5A agonists | AID 504915 | HTR5A agonist cell assay, luminescence | activation, % at 9.3 µM | 17% of 800 active | shares compounds with HTR5A ag ctr; in the data active = activation above about 17%;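 note: 0% = cells with vehicle only and 100% = full reference agonist response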
Numbers without * were called inactive. Cut-off read from the data, not from the text of the source, unless noted: active = activation above about 18%; inactive = the rest.

Screening CC1=NN(c2ccc(C)c(C)c2)C(=O)/C1=C\C=C\c1ccc([N+](=O)[O-])o1 returned HTR5A inv ctr 19.5, MOR-DOR inv ag -75.2, MOR-DOR ag-1 13.8, HTR2A ag 3.4, HTR5A ag ctr 16.2*, MOR-DOR ag-2 16.3 and HTR5A ag confirm 2.4.
For Cc1cc2nc(C(C)(C)C)c(CC3CCCCC3)n2c(C)c1Br the results were HTR2A ag -1.4.
COc1cc(O)c(C(CCN2CCCCC2)c2ccc(N(C)C)cc2)c(OC)c1 (stereo not drawn) was read as HTR5A inv ctr -75.5, MOR-DOR inv ag -2.9, MOR-DOR ag-1 0.5, HTR2A ag -2.8, HTR5A ag ctr 25.8*, MOR-DOR ag-2 45.5* and HTR5A ag confirm -4.8.
Screening COc1ccc(-c2nc(C#N)c(N3CCc4ccccc4C3)o2)cc1OC returned HTR5A inv ctr -42.0, MOR-DOR inv ag 9.1, MOR-DOR ag-1 -1.9, HTR2A ag -0.7, HTR5A ag ctr 17.6*, MOR-DOR ag-2 0.2 and HTR5A ag confirm 0.5.
CC(=O)c1sc(Nc2ccc(Oc3ccccc3)cc2)nc1C was read as HTR2A ag -4.3.
`COc1ccc(-c2noc(CCC(=O)Nc3cccc(C(=O)NC4CC4)c3)n2)cc1OC` gave HTR2A ag -0.1.
`COc1cccc(-c2oc3c(c2C#CC2(N)CCCCC2)C(O)CCC3)c1` (stereo not drawn) gave HTR2A ag -0.5.
COC(=O)c1ccc(NC(=S)N2CCCC2)cc1 was read as HTR5A inv ctr -22.5, MOR-DOR inv ag 10.7, MOR-DOR ag-1 -2.1, HTR2A ag -1.1 and HTR5A ag ctr 5.1.
For CCOC(=O)N1CCN(C(=O)C[C@@H]2C[C@@]3(C(=O)OCC)CCCC=C3N(CCC3=CCCCC3)C2=O)CC1 the results were HTR2A ag 3.8.
For O=C(CNC(=O)c1ccco1)Nc1ccc(Cl)cc1 the results were HTR5A inv ctr -79.3, MOR-DOR inv ag 13.1, MOR-DOR ag-1 -2.8, HTR2A ag -3.0, HTR5A ag ctr 21.4*, MOR-DOR ag-2 -1.9 and HTR5A ag confirm 2.6.
Screening CC1=C(C(=O)N2CCOCC2)CC(CC(=O)NCc2cccc3ccccc23)C(=O)N1CCCN1CCCC1=O (stereo not drawn) returned HTR2A ag 2.5.
`O=C(NCC1CCCO1)c1ccc(Oc2ccc([N+](=O)[O-])cc2Cl)cc1` (stereo not drawn) gave HTR5A inv ctr -49.5, MOR-DOR inv ag -24.6, MOR-DOR ag-1 3.4, HTR2A ag 0.5, HTR5A ag ctr 17.5*, MOR-DOR ag-2 -3.5 and HTR5A ag confirm -7.7.
For Cc1ccc(S(=O)(=O)N2[C@H](CC(=O)c3ccc(Cl)c(Cl)c3)OC[C@@H]2C(C)C)cc1 the results were HTR2A ag -1.8.
CC1(C)CC(=O)c2cc(C(=O)Nn3cnnc3)c(=O)n(-c3ccccc3)c2C1 was read as HTR5A inv ctr 14.2, MOR-DOR inv ag 12.4, MOR-DOR ag-1 -2.2, HTR2A ag 1.9 and HTR5A ag ctr -5.6.
Screening CN1CCN(C2CN(Cc3cn(Cc4ccccc4)nn3)S(=O)(=O)C2)CC1 (stereo not drawn) returned HTR2A ag -0.7.
COc1ccc(CN2C3CCCC2CC(NC(=O)Nc2cccc(C)c2)C3)cc1 (stereo not drawn) was read as HTR5A inv ctr 17.3, MOR-DOR inv ag -0.3, MOR-DOR ag-1 0.0, HTR2A ag -2.9, HTR5A ag ctr 16.6*, MOR-DOR ag-2 1.3 and HTR5A ag confirm 7.2.
`CCCOc1c(Cl)cc(C(=O)Nc2ccc3c(c2)OCO3)cc1OCC` gave HTR5A inv ctr -33.9, MOR-DOR inv ag -55.9, MOR-DOR ag-1 9.5, HTR2A ag 4.2, HTR5A ag ctr 15.9*, MOR-DOR ag-2 1.1 and HTR5A ag confirm -4.2.
`C=CCNC(=O)c1ccccc1NC(=O)C1CC(=O)N(C(C)C)C1` (stereo not drawn) gave HTR5A inv ctr -1.5, MOR-DOR inv ag 6.2, MOR-DOR ag-1 -1.2, HTR2A ag -1.4, HTR5A ag ctr 16.2*, MOR-DOR ag-2 -0.9 and HTR5A ag confirm -0.2.
